# Experimental data: PubChem BioAssay (NCI)
# The panel holds about 83,000 compounds, 20% with a hit somewhere; the sample as a whole holds those more often.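 Assay: single dose, 48 h. Readout: percent growth (0 = no net growth; negative = cell death). Active: <10.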 Values without a mark were called inactive. The source made the active and inactive calls.
# How the values were obtained:
# Assay in all cases: NCI-60 one-dose screen, 48 h (100 = growth as untreated, 0 = no growth, -100 = all killed)
# Details in all cases: 10 µM unless noted
# HCT-15 colon = tested on: HCT-15 colon
# HT29 colon = tested on: HT29 colon
# SNB-75 CNS = tested on: SNB-75 CNS
# SNB-19 CNS = tested on: SNB-19 CNS
# PC-3 prostate = tested on: PC-3 prostate
# SK-MEL-5 melanoma = tested on: SK-MEL-5 melanoma
# UACC-62 melanoma = tested on: UACC-62 melanoma
# LOX IMVI melanoma = tested on: LOX IMVI melanoma
# SK-MEL-28 melanoma = tested on: SK-MEL-28 melanoma
# U251 CNS = tested on: U251 CNS
SMILES,growth (HCT-15 colon),growth (HT29 colon),growth (SNB-75 CNS),growth (SNB-19 CNS),growth (PC-3 prostate),growth (SK-MEL-5 melanoma),growth (UACC-62 melanoma),growth (LOX IMVI melanoma),growth (SK-MEL-28 melanoma),growth (U251 CNS)
O=C1CC(c2nc3ccccc3s2)CN1C1CCCCC1 (stereo not drawn),99.7%,95.4%,83.7%,105%,90.1%,96.3%,93.9%,93%,101%,
CCCCCCCCOC(=O)CC[C@@H](C)[C@H]1CC[C@H]2[C@@H]3[C@H](OC(=O)CCN)C[C@@H]4C[C@H](OC(=O)CCN)CC[C@]4(C)[C@H]3C[C@H](OC(=O)CCN)[C@]12C,102%,39.6%,63.9%,116%,87.3%,97%,104%,63.2%,58.4%,
CCOC(=O)N1CCN(c2nc(Nc3cc(C)[nH]n3)c3ccccc3n2)CC1,40.4%,22.6%,-21.2% (active),89.2%,57.2%,57.9%,66.8%,24%,59.6%,
Oc1ccc2c(=S)cc(-c3ccc(Br)cc3)oc2c1O,8.03% (active),63.9%,71.4%,6.8% (active),-2.05% (active),10.9%,8.09% (active),1.22% (active),51.4%,
O=C(/C=C/c1ccc(Cl)cc1)/C=C/c1cc2ccccc2[nH]c1=O,69%,-0.317% (active),68.8%,83.4%,48.8%,75.2%,52.9%,-44.5% (active),76.1%,
Nc1cc(-c2nc3sccn3c2-c2ccnc(NCCCNS(=O)(=O)c3ccc(F)cc3)n2)ccc1F,28.3%,17.8%,68.7%,88%,48.6%,27.2%,21.2%,34.1%,50.7%,
Nc1cc2nc3ccccc3sc-2cc1=O,55.2%,94.1%,109%,91.7%,50.8%,31.3%,17.2%,11%,46.5%,
O=S(=O)(Nc1ccc(F)c(Cl)c1)c1ccc(-c2cnc(C3CC3)o2)cc1,22.3%,-3.16% (active),-14.4% (active),49.3%,24.9%,6.59% (active),28.3%,42.8%,62.5%,
CCN(CC)CCCC(C)NCCCNc1cccc2cccnc12 (stereo not drawn),104%,92%,89.9%,,87.3%,98.5%,90.4%,85.3%,123%,91.4%
O=C1C=CC(Nc2ccccc2[N+](=O)[O-])C1Nc1ccccc1[N+](=O)[O-] (stereo not drawn),-86.6% (active),-32.3% (active),36.9%,,51.6%,45%,-68.9% (active),-97.3% (active),-92.9% (active),72.4%
CN1Cc2c(cc(CN3CCCCC3)n2C)C(c2ccc(Br)cc2)C1 (stereo not drawn),67.7%,49.6%,70.3%,,82.9%,61.2%,-16.1% (active),68.2%,54.3%,86.4%
CN1CCCCC1CCN1c2ccccc2Sc2ccc(Br)cc21 (stereo not drawn),54.6%,29.8%,3.86% (active),97.4%,56.2%,,,60%,68.6%,
CCN(CC)CC(C)Nc1ccc([N+](=O)[O-])c2sc3ccccc3c(=O)c12 (stereo not drawn),23.6%,12%,36.3%,,14.6%,5.5% (active),33.5%,14.7%,,28.4%
COc1ccc(-c2cnoc2-c2cc(OC)c3c(c2)OCCO3)cc1,4.48% (active),1.26% (active),13.2%,29.5%,,-27.8% (active),13.4%,17.4%,50.9%,
CN1CCN(Cc2ccc(NC(=O)c3[nH]ncc3Nc3ncnc4c3CCC4)cc2)CC1,13.7%,9.71% (active),-22.6% (active),,9.21% (active),9.53% (active),9.97% (active),7.49% (active),5.62% (active),15.4%
Cc1ccc(N)cc1F,91.7%,110%,101%,,108%,104%,96%,87.8%,117%,95.8%
O=C(/C=C/c1cccc(Br)c1)c1ccccc1,76.6%,67.9%,88.4%,96%,,92.3%,92.6%,78.2%,100%,
